Compounds with a hit are over-represented: about 4.7% of the library has one in this group of screens.
D1 PAM = human D1 dopamine receptor positive modulation | P21728 | HEK293 TREx D1 cells, calcium flux, dopamine EC20 potentiation | potentiation, % at 10 µM | 360,000 compounds, 0.036% hits | AID 504651; in the data active = potentiation above about 30%; note: 0% is about no effect
Target sequence (P21728 whole entry, looked up): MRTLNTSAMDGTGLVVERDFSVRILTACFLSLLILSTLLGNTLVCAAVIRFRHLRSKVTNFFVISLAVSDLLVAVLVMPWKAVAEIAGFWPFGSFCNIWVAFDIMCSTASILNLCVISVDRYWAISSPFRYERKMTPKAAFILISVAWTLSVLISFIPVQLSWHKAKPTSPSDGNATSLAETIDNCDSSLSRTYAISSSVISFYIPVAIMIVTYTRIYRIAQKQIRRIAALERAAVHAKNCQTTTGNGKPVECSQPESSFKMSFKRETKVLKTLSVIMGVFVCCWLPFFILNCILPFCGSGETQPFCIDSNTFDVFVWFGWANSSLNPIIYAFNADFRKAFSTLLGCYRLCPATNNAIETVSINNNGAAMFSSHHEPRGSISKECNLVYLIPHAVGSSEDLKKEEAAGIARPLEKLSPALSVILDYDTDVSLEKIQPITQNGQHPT
TRHR agonist = activates the human TRH receptor | TRHR cells, calcium flux fluo-8, FDSS agonist mode | activation, % at 2 µM | 360,000 compounds, 0.18% hits; note: 0% is about no effect
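Steps: seed TRHR cells overnight; add fluo-8 no-wash Ca dye, RT 30 min–1.5 h; record 10 s baseline; pin-transfer compounds; monitor fluorescence 1 cycle/s for the agonist window. Calcium increases flag candidate agonists.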
D1 agonist = activates the human D1 dopamine receptor | HEK293 T-REx D1 cells, calcium flux, agonist mode | 360,000 compounds, 1% hits | activation, % at 2 µM | P21728; note: 0% is about no effect
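Tetracycline-induced HEK293 TREx D1 cells, force-coupled to calcium signalling, were dye-loaded with a no-wash calcium kit. Compound was pin-added after a 10 s baseline. Fluorescence was read kinetically at 1 cycle/s for 180 s, with calcium rises flagged as agonism.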
D1 antagonist = blocks dopamine activation of the human D1 receptor; 360,000 compounds, 3.2% hits; activity change, negative = inhibition, % at 10 µM; AID 504652; HEK293 TREx D1 cells, calcium flux, dopamine EC80; active compounds read low; in the data active = activity change below about -30%; note: % is set by controls: 0 for no effect and ±100 for the full control effect
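Cells carrying a force-coupled, tetracycline-inducible human D1 receptor report calcium flux. Each well gets a 10 s baseline, compound with 180 s monitoring, then an EC80 dopamine stimulus with a second 180 s kinetic read.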
TRHR PAM = allosteric enhancers of human TRH receptor. P34981. TRHR cells, fluo-8 calcium fluorescence, EC20 TRH enhancement. enhancement, % at 2 µM. 360,000 compounds, 0.66% hits; in the data active = enhancement above about 30%; note: 0% is about no effect
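Enhancer read-out: after compound pinning and an initial kinetic agonist-mode read, an EC20 of TRH (10 nM final) was injected and fluo-8 calcium signal (Ex 480/Em 530) followed at 1 s/cycle for 100 cycles in TRHR-expressing cells.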
* marks the source's active call; other numbers are inactive results; · = no result given. Cut-off read from the data, not from the text of the source, unless noted: active = activation above about 30%; inactive = the rest.

SMILES	D1 PAM	TRHR agonist	D1 agonist	D1 antagonist	TRHR PAM
Cc1ccc(S(=O)(=O)N2CCN(C(=O)c3ccc(OCc4c(C)noc4C)cc3)CC2)cc1	-5	0	2	-1	1
CCOc1ccc(CCNC(=O)CN2C(=O)COc3ccc(S(=O)(=O)N4CCCC4)cc32)cc1	4	1	1	-7	-10
Cc1ccc2oc(-c3ccc(Cl)c(NC(=O)c4ccc(-c5ccccc5[N+](=O)[O-])o4)c3)nc2c1	-5	1	0	14	-7
O=C(COc1ccc([N+](=O)[O-])cc1)NNC(=O)Nc1ccc([N+](=O)[O-])cc1	-6	1	15	-22	-3
Cn1cc(S(=O)(=O)N2CCCC2)cc1C(=O)NCc1ccc(Cl)cc1	-6	0	2	-33*	0
CCc1nnc(NC(=O)CSc2nnc(CNc3cccc(C)c3)n2-c2ccccc2)s1	-3	1	1	-31*	-4
COc1ccccc1/C=C/C(=O)/C=C/c1ccccc1O	-5	-1	4	-34*	-12
CC(=O)Nc1ccc2c(COC(=O)[C@H](C)N3C(=O)C4CCCCC4C3=O)cc(=O)oc2c1 (stereo partly specified)	0	1	1	-10	2
COc1cc(OC)c(C2CC(=O)Nc3ccc4ccccc4c32)cc1OC (stereo unspecified)	-3	-1	5	-1	1
Cc1cc(OCC(=O)Nc2ccncc2)c(C)cc1Br	-12	0	20	-33*	-9
O=C(N=c1ccn(-c2nc3ccccc3nc2NS(=O)(=O)c2ccc(Cl)cc2)cc1)c1cccs1	-2	3	3	6	1
CCCOc1ccc(/C=N/NC(=O)c2ccc3c(c2)OCO3)c(OCCC)c1	·	0	5	-42*	-7
Cc1ccc(Oc2ccc(S(=O)(=O)Nc3ccc(C(=O)O)cc3)cc2)cc1	-4	0	2	-42*	-5
CCS(=O)(=O)/N=C(\N)c1ccccc1	-4	0	1	27	2
Clc1ccccc1Cn1nnc(-c2ccccc2)n1	-12	-1	18	-35*	2
CCOc1ccc(NC(=O)C(C)Oc2ccc(C#N)cc2)cc1S(=O)(=O)N1CCCC1 (stereo unspecified)	-4	5	38*	0	-1
CCOc1ccc(Cn2c(CNS(=O)(=O)c3ccc([N+](=O)[O-])cc3)nc3cccnc32)cc1	-4	0	4	-3	0
O=C(O)c1cc(N/N=C/c2cccnc2)ccc1Cl	-1	0	1	-33*	-2
COc1ccccc1NCc1nnc2n1CCCCC2	3	0	3	-7	-4
O=C(CCCn1nnnc1CN1CCOCC1)N1CCC(c2ccccc2F)C1 (stereo unspecified)	1	0	4	10	0
CSc1ccc(/C=C2\C(=N)N3N=C(CC(=O)N4CCOCC4)SC3=NC2=O)cc1	-4	1	5	-2	-5
Cc1[nH]c2ccccc2c1/C=C/C(=O)c1ccncc1	-6	-1	55*	7	8
COc1ccc2ccccc2c1/C=N/NC(=O)c1ccc(C)nc1	3	-1	0	-1	5
O=C(COC(=O)Cc1cccc(F)c1)NCCc1ccccc1	-4	-1	1	-68*	-5
Cc1nn(-c2ccccc2)c(-n2cccc2)c1C(=O)NCc1ccccc1Cl	-4	2	24	-8	-7
SMILES	D1 PAM	TRHR agonist	D1 agonist	D1 antagonist	TRHR PAM
COC(=O)CNC(=O)C1CCC(CNS(=O)(=O)c2cccc3nsnc23)CC1 (stereo unspecified)	2	0	2	-33*	-5
C=CCn1cc(C(=O)N2CCN(C)CC2)c(=O)c2cc(S(=O)(=O)N3CCCC3)ccc21	·	0	3	-2	-3
CN(C)C(=O)c1ccc(NC(=O)c2cccc(S(=O)(=O)N3CCCc4ccccc43)c2)cc1	-4	0	7	-31*	7
COc1ccc(C(=O)Nc2ccc(F)cc2F)cc1OC	-6	0	0	2	-3
O=C(Nc1cccc(-c2nc3ccccc3o2)c1)c1cccc2c(Cl)cccc12	-5	1	-1	-11	-2
O=C1/C(=C\c2ccc(O)cc2)SC(=S)N1Cc1ccccc1	-6	8	27	0	3
CCOc1ccc(-c2nc(SCC(=O)NCCOC)c(-c3ccc(OC)c(OC)c3)[nH]2)cc1	-1	0	4	-2	3
CCN(CC1COc2ccccc2O1)S(=O)(=O)c1ccc(C)cc1 (stereo unspecified)	-4	1	10	-33*	-1
Cc1noc(NS(=O)(=O)c2ccc(NC(=O)COc3ccccc3Br)cc2)c1C	3	-1	-1	21	2
Cc1ccc(S(=O)(=O)N2CCN(CC(=O)Nc3ccnn3C3CCCC3)CC2)cc1	-11	-1	2	-37*	-7
CC(=O)c1cccc(NC(=O)CN(C)Cc2ccc(OC(F)F)cc2)c1	-4	-1	8	-35*	-7
CN(C)CCNC(=O)c1ccc(COc2ccc(Cl)cc2Cl)cc1	-18	15	95*	-64*	-6
C=C(C)Cn1c(=O)c2c(nc3n2CCN3c2ccc(F)cc2)n(C)c1=O	3	0	-1	-16	-3
CC1C(=O)N2CCCc3cc(NC(=O)C(=O)NCCc4ccccc4)cc1c32 (stereo unspecified)	-16	0	3	-35*	0
CC(=O)N1CCN(C(=O)c2cc(S(=O)(=O)Nc3ccc(S(C)(=O)=O)cc3)ccc2Cl)CC1	-1	-1	2	11	1
COc1ccc(-c2c(C)nn3c(C(F)(F)F)cc(C)nc23)cc1OC	1	1	2	-56*	0
CCCS(=O)(=O)c1c(S(=O)(=O)CCC)c2cnccn2c1C(=O)c1ccc(Cl)cc1	-2	0	-1	-4	33*
CCCCn1c(=O)c2oc3ccccc3c2n(CC(=O)Nc2cccc(Cl)c2)c1=O	-3	2	2	7	1
CCCCNC(=O)c1cccc(-n2c(C)nc3cccnc32)c1	1	0	3	9	1

Screens as filed in PubChem BioAssay.
